± gives the uncertainty stated by the source.
Tested on: Candida albicans SNY425 biofilm
Experiment: biofilm OD600 with compound plus antifungal (OD600 (absorbance)); higher = more biofilm remaining
[1] = assay detail: disruption of 24-h mature biofilm (compound + antifungal for a second 24 h)
[2] = assay detail: sustained inhibition (compound + antifungal during 90-min adherence and 24-h growth)

SMILES | biofilm OD600 [1] | biofilm OD600 [2]
CC(C)CN(C[C@@H](O)[C@H](Cc1ccccc1)NC(=O)O[C@H]1CCOC1)S(=O)(=O)c1ccc(N)cc1 [amprenavir] + OC(Cn1cncn1)(Cn1cncn1)c1ccc(F)cc1F [fluconazole] (first compound 12.5 µM) | 0.264 ± 0.0069 | 0.16 ± 0.011
Cc1cccc(C)c1OCC(=O)N[C@@H](Cc1ccccc1)[C@@H](O)C[C@H](Cc1ccccc1)NC(=O)[C@H](C(C)C)N1CCCNC1=O [lopinavir] + C[C@@H]1[C@H](O)[C@@H](C)/C=C/C=C/C=C/C=C/C=C/C=C/C=C/[C@H](O[C@@H]2O[C@H](C)[C@@H](O)[C@H](N)[C@@H]2O)C[C@@H]2O[C@](O)(C[C@@H](O)C[C@@H](O)[C@H](O)CC[C@@H](O)C[C@@H](O)CC(=O)O[C@H]1C)C[C@H](O)[C@H]2C(=O)O [amphotericin B] (first compound 12.5 µM) | 0.246 ± 0.0051 | 0.14 ± 0.015
CC(C)C[C@@H](C=O)NC(=O)[C@H](CC(C)C)NC(=O)[C@H](CC(C)C)NC(=O)OCc1ccccc1 + OC(Cn1cncn1)(Cn1cncn1)c1ccc(F)cc1F [fluconazole] (first compound 12.5 µM) | 0.277 ± 0.0062 | 0.148 ± 0.0097
CC1(C)C[C@@H]1C(=O)N/C(=C\CCCCSC[C@H](N)C(=O)O)C(=O)O [Cilastatin] + CC[C@H](C)C[C@H](C)CCCCCCCCC(=O)N[C@H]1C[C@@H](O)[C@@H](NCCN)NC(=O)[C@@H]2[C@@H](O)CCN2C(=O)[C@H]([C@H](O)CCN)NC(=O)[C@H]([C@H](O)[C@@H](O)c2ccc(O)cc2)NC(=O)[C@@H]2C[C@@H](O)CN2C(=O)[C@H]([C@@H](C)O)NC1=O [caspofungin] (first compound 12.5 µM) | 0.283 ± 0.0048 | 0.199 ± 0.02
CCN1C(=O)C=CC1=O [N-Ethylmaleimide] + CC[C@H](C)C[C@H](C)CCCCCCCCC(=O)N[C@H]1C[C@@H](O)[C@@H](NCCN)NC(=O)[C@@H]2[C@@H](O)CCN2C(=O)[C@H]([C@H](O)CCN)NC(=O)[C@H]([C@H](O)[C@@H](O)c2ccc(O)cc2)NC(=O)[C@@H]2C[C@@H](O)CN2C(=O)[C@H]([C@@H](C)O)NC1=O [caspofungin] (first compound 4 µM) | 0.281 ± 0.013 | 0.17 ± 0.0037
CCCC[C@@H](C=O)NC(=O)OC(C)(C)C + CC[C@H](C)C[C@H](C)CCCCCCCCC(=O)N[C@H]1C[C@@H](O)[C@@H](NCCN)NC(=O)[C@@H]2[C@@H](O)CCN2C(=O)[C@H]([C@H](O)CCN)NC(=O)[C@H]([C@H](O)[C@@H](O)c2ccc(O)cc2)NC(=O)[C@@H]2C[C@@H](O)CN2C(=O)[C@H]([C@@H](C)O)NC1=O [caspofungin] (first compound 12.5 µM) | 0.254 ± 0.0097 | 0.167 ± 0.0058
O=C1Nc2ccc([N+](=O)[O-])cc2C1=O [5-Nitroisatin] + C[C@@H]1[C@H](O)[C@@H](C)/C=C/C=C/C=C/C=C/C=C/C=C/C=C/[C@H](O[C@@H]2O[C@H](C)[C@@H](O)[C@H](N)[C@@H]2O)C[C@@H]2O[C@](O)(C[C@@H](O)C[C@@H](O)[C@H](O)CC[C@@H](O)C[C@@H](O)CC(=O)O[C@H]1C)C[C@H](O)[C@H]2C(=O)O [amphotericin B] (first compound 12.5 µM) | 0.256 ± 0.005 | 0.159 ± 0.013
CCC(C)[C@H](NS(=O)(=O)c1cccc2ccccc12)C(=O)N[C@H](C=O)Cc1c[nH]c2ccccc12 (stereo not given in full) + OC(Cn1cncn1)(Cn1cncn1)c1ccc(F)cc1F [fluconazole] (first compound 12.5 µM) | 0.249 ± 0.0046 | 0.14 ± 0.0069
CC1CNc2c(cccc2S(=O)(=O)N[C@@H](CCCNC(=N)N)C(=O)N2CC[C@@H](C)C[C@@H]2C(=O)O)C1 (stereo not given in full) [Argatroban] + C[C@@H]1[C@H](O)[C@@H](C)/C=C/C=C/C=C/C=C/C=C/C=C/C=C/[C@H](O[C@@H]2O[C@H](C)[C@@H](O)[C@H](N)[C@@H]2O)C[C@@H]2O[C@](O)(C[C@@H](O)C[C@@H](O)[C@H](O)CC[C@@H](O)C[C@@H](O)CC(=O)O[C@H]1C)C[C@H](O)[C@H]2C(=O)O [amphotericin B] (first compound 12.5 µM) | 0.3 ± 0.018 | 0.191 ± 0.0048
N[C@H](C(=O)O)[C@@H]1CC(Cl)=NO1 [Acivicin] + OC(Cn1cncn1)(Cn1cncn1)c1ccc(F)cc1F [fluconazole] (first compound 4 µM) | 0.279 ± 0.0067 | 0.123 ± 0.0055

From the supplement of paper PMC7261846
